Assay results as given in PubChem BioAssay (NCI).
This is part of a sample that, as a whole, favours compounds with a hit. Of some 79,000 tested, about 15% had one in any assay. Active and inactive are the calls of the source. No stated cut-off is given here; in the data, active means growth inhibition above about 70%; inactive means the rest.

What was measured:
[1] = NCI Yeast Anticancer Drug Screen. Data for the rad50 strain (AID 155);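 further: 0% = growth of vehicle-only cultures of the same strain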; conditions: S. cerevisiae rad50 strain growth inhibition, stronger effect = higher value
How it was run: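 Yeast carrying a defined DNA repair defect were exposed to test compounds, and growth was compared with vehicle-treated controls to give percent inhibition.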

[2] = NCI Yeast Anticancer Drug Screen. Data for the mec2-1 strain (AID 157); conditions: S. cerevisiae mec2-1 strain, stronger effect = higher value
How it was run: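 Each compound was tested on mec2-1 yeast, a strain altered in DNA damage repair or cell cycle control. Growth inhibition is reported relative to vehicle.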

[3] = NCI Yeast Anticancer Drug Screen. Data for the sgs1 mgt1 strain (AID 161);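 further: 0% = growth of cultures given vehicle only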; conditions: S. cerevisiae sgs1 mgt1 strain, stronger effect = higher value
How it was run: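 Mutant yeast exposed to compound; growth scored against vehicle-only wells.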

[4] = NCI Yeast Anticancer Drug Screen. Data for the cln2 rad14 strain (AID 165);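 further: 0% = growth equal to vehicle treated cultures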; conditions: S. cerevisiae cln2 rad14 strain, stronger effect = higher value
How it was run: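 Test compounds were added to cln2 rad14 yeast cultures; inhibition of growth was then determined by comparison with vehicle treatment.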

[5] = NCI Yeast Anticancer Drug Screen. Data for the bub3 strain (AID 167); conditions: S. cerevisiae bub3 mutant strain, stronger effect = higher value
How it was run: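 Compounds were applied to a genetically altered yeast strain carrying a cell-cycle control defect. Growth inhibition was scored against vehicle-treated controls.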

[6] = NCI Yeast Anticancer Drug Screen. Data for the mlh1 rad18 strain (AID 175); conditions: S. cerevisiae mlh1 rad18 strain growth inhibition, stronger effect = higher value
How it was run: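 Inhibition values reflect reduced growth of mutant yeast versus vehicle-treated controls following compound exposure; the mutations affect DNA damage repair.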

[7] = at 5.0 µM (retest, dose inferred, filed as 0.5)
[8] = at 50.0 µM (retest, dose inferred, filed as 5.0)

Measured: growth inhibition

C(=NCCC[Si]12OCCN(CCO1)CCO2)c1ccc(C=NCCC[Si]23OCCN(CCO2)CCO3)cc1
inactive: [1]; [7] 3% | [1]; [8] -3% | [1]; at 50.0 µM 38.1% | [2]; [7] 2% | [2]; [8] 3% | [3]; [7] -1% | [3]; [8] -2% | [3]; at 50.0 µM 1.65% | [4]; [7] 3% | [4]; [8] -4% | [5]; [7] 1% | [5]; [8] -3% | [6]; [7] 3% | [6]; [8] 3% | [6]; at 50.0 µM 54%
active: [2]; at 50.0 µM 98.3% | [4]; at 50.0 µM 87.7% | [5]; at 50.0 µM 76.5%

CCCCCCCCCCCCCCCCOCC(Cl)COP(=O)(O)OP(=O)(O)OCC1OC(n2cc(C)c(=O)[nH]c2=O)CC1O (stereo not given)
active: [1]; [8] 99% | [1]; at 50.0 µM 86% | [2]; [8] 94% | [3]; [7] 90% | [3]; [8] 99% | [3]; at 50.0 µM 93% | [4]; [8] 85% | [5]; [8] 97% | [5]; at 50.0 µM 79.5% | [6]; [8] 97% | [6]; at 50.0 µM 84.7%
inactive: [1]; [7] 27% | [2]; [7] 30% | [2]; at 50.0 µM 59.6% | [4]; [7] 22% | [4]; at 50.0 µM 63.1% | [5]; [7] 50% | [6]; [7] 67%

O=C(O)CCCc1ccc2ccccc2c1
inactive: [1]; [7] -5% | [1]; [8] 0% | [1]; at 50.0 µM 17.4% | [2]; [7] 11% | [2]; [8] -1% | [2]; at 50.0 µM -27.1% | [3]; [7] 10% | [3]; [8] 6% | [3]; at 50.0 µM 11.9% | [4]; [7] 14% | [4]; [8] -71% | [4]; at 50.0 µM 40% | [5]; [7] 13% | [5]; [8] 0% | [5]; at 50.0 µM 5.65% | [6]; [7] -1% | [6]; [8] 9% | [6]; at 50.0 µM 12%

CN(C)N=Nc1c(-c2ccccc2)n[nH]c1-c1ccccc1
active: [1]; [7] 95% | [1]; [8] 99% | [1]; at 50.0 µM 99.6% | [2]; [7] 99% | [2]; [8] 100% | [2]; at 50.0 µM 99.5% | [3]; [7] 99% | [3]; [8] 100% | [3]; at 50.0 µM 99.3% | [4]; [7] 99% | [4]; [8] 99% | [4]; at 50.0 µM 99.5% | [5]; [7] 99% | [5]; [8] 99% | [5]; at 50.0 µM 99.5% | [6]; [7] 99% | [6]; [8] 100% | [6]; at 50.0 µM 99.5%

CC(=O)c1ccc2c(c1)CC1(C2)Cc2cc3c(c(C(=O)O)c2C1)CCC3 (stereo not given)
active: [1]; [8] 95% | [1]; at 50.0 µM 90.3% | [2]; [8] 95% | [2]; at 50.0 µM 90.1% | [3]; [8] 99% | [3]; at 50.0 µM 94.5% | [4]; [8] 95% | [4]; at 50.0 µM 95% | [5]; [8] 95% | [5]; at 50.0 µM 85.8% | [6]; [8] 97% | [6]; at 50.0 µM 88.6%
inactive: [1]; [7] 0% | [2]; [7] 10% | [3]; [7] 34% | [4]; [7] -3% | [5]; [7] 1% | [6]; [7] 15%

COc1ccc(/C=C(\C(=O)c2ccc(O)cc2)c2ccccc2)cc1OC
active: [1]; [8] 97% | [1]; at 50.0 µM 98.5% | [2]; [8] 97% | [2]; at 50.0 µM 98% | [3]; [8] 98% | [3]; at 50.0 µM 96.2% | [4]; [8] 99% | [4]; at 50.0 µM 93.7% | [5]; [8] 98% | [5]; at 50.0 µM 97.1% | [6]; [8] 99% | [6]; at 50.0 µM 97.5%
inactive: [1]; [7] -5% | [2]; [7] -9% | [3]; [7] 2% | [4]; [7] -5% | [5]; [7] -4% | [6]; [7] 0%

CC1=CC(=O)C=C(Br)C1=O
active: [1]; [8] 99% | [1]; at 50.0 µM 98.8% | [2]; [8] 99% | [2]; at 50.0 µM 99.5% | [3]; [8] 95% | [3]; at 50.0 µM 99.3% | [4]; at 50.0 µM 87.7% | [5]; [8] 99% | [5]; at 50.0 µM 99.2% | [6]; [8] 99% | [6]; at 50.0 µM 99.2%
inactive: [1]; [7] 18% | [2]; [7] 12% | [3]; [7] 6% | [4]; [7] 2% | [4]; [8] 41% | [5]; [7] 11% | [6]; [7] 13%

CCC/C(=N\O)S(=O)(=O)c1ccc(NN=O)nc1
inactive: [1]; [7] -18% | [1]; [8] -11% | [1]; at 50.0 µM -22.1% | [2]; [7] -20% | [2]; [8] 1% | [2]; at 50.0 µM -26.8% | [3]; [7] 3% | [3]; [8] -11% | [3]; at 50.0 µM -36.1% | [4]; [7] -31% | [4]; [8] -13% | [4]; at 50.0 µM 34.5% | [5]; [7] -33% | [5]; [8] -18% | [5]; at 50.0 µM -4.4% | [6]; [7] -33% | [6]; [8] -21% | [6]; at 50.0 µM -28%

CS(=O)(=O)c1cc(=O)c2ccccc2s1
active: [1]; [8] 99% | [1]; at 50.0 µM 97.2% | [2]; [8] 99% | [2]; at 50.0 µM 96.6% | [3]; [8] 99% | [3]; at 50.0 µM 97.5% | [4]; [8] 99% | [4]; at 50.0 µM 84.7% | [5]; [8] 100% | [6]; [8] 99% | [6]; at 50.0 µM 97.8%
inactive: [1]; [7] 6% | [2]; [7] 23% | [3]; [7] 21% | [4]; [7] 10% | [5]; [7] -3% | [5]; at 50.0 µM 31.6% | [6]; [7] 17%

NC(=O)c1c(Cl)nc2n1CCS2
inactive: [1]; [7] 1% | [1]; [8] 0% | [1]; at 50.0 µM 13.8% | [2]; [7] 0% | [2]; [8] -2% | [2]; at 50.0 µM -17.4% | [3]; [7] -2% | [3]; [8] 1% | [3]; at 50.0 µM -1.3% | [4]; [7] -2% | [4]; [8] -7% | [4]; at 50.0 µM 8.4% | [5]; [7] -3% | [5]; [8] -5% | [5]; at 50.0 µM -4.2% | [6]; [7] 4% | [6]; [8] 1% | [6]; at 50.0 µM 0.15%
